This note sets out measurements from PubChem BioAssay (NCATS).

Molecules are shown by their SMILES. Values joined by “and” are separate entries in the source; they are usually repeats but may differ in a detail not shown here. Equal values may be shown once. Inconclusive results are not listed. Active and inactive are the calls of the source. Unless noted, calls follow the shape of the full dose curve.

Assay [1] can be described thus: MultiTox-Fluor Cytotoxicity Assay - LYMP1-002 - Dead Cells (AID 960; active = well fitted cell-killing curve with a large enough effect;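 also: 0% = DMSO and 100% = tetraoctylammonium bromide; nearly all actives have a fitted effect of over 60% in size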). The procedure, abridged: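 Human lymphoblastoid cells (LYMP1-002), 2500/well in complete medium, were exposed to compounds for 16 hr at 37 C. Dead-cell protease activity was read as bis-AAF-R110 fluorescence (Ex/Em 485/520), normalized to DMSO and 15 uM tetraoctylammonium bromide; AC50 from Hill fits.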

A short description of assay [2]: Cell Viability - LYMP2-005 (AID 967; active = well fitted cell-killing curve with a large enough effect; also: potency is read from the fitted curve at half-maximal effect). The procedure, abridged: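 LYMP2-005 human lymphoblastoid cells (2500/well) were treated with compounds for 24 h at 37 C. Intracellular ATP was then measured by CellTiter-Glo luminescence after 30 min at room temperature. AC50 values came from Hill-equation fits of qHTS concentration-response data.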
The target of assay [3] is Glucocorticoid receptor (Homo sapiens) (UniProt P04150). As to the kind of experiment: qHTS assay for small molecule agonists of glucocorticoid receptor signaling (AID 588532; active = well fitted curve in the direction sought with a large enough effect in the signal ratio, with a control signal flat; the % refers to the signal ratio;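 also: 100% = dexamethasone at 0.1 µM and 0% = DMSO only wells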). The note with it: HeLa MMTV-bla, beta-lactamase ratio, agonist, 18 h; stronger effect = higher value; percent of dexamethasone control, DMSO zero. The procedure, abridged: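 Agonist-mode qHTS: GRE-driven beta-lactamase in HeLa cells exposed 18 h to titrated compounds (up to 92 uM), then CCF4 ratio read after 2 h at RT; Hill-fitted EC50, efficacy relative to 0.1 uM dexamethasone.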
Glucocorticoid receptor (Homo sapiens), sequence (P04150 whole entry, looked up): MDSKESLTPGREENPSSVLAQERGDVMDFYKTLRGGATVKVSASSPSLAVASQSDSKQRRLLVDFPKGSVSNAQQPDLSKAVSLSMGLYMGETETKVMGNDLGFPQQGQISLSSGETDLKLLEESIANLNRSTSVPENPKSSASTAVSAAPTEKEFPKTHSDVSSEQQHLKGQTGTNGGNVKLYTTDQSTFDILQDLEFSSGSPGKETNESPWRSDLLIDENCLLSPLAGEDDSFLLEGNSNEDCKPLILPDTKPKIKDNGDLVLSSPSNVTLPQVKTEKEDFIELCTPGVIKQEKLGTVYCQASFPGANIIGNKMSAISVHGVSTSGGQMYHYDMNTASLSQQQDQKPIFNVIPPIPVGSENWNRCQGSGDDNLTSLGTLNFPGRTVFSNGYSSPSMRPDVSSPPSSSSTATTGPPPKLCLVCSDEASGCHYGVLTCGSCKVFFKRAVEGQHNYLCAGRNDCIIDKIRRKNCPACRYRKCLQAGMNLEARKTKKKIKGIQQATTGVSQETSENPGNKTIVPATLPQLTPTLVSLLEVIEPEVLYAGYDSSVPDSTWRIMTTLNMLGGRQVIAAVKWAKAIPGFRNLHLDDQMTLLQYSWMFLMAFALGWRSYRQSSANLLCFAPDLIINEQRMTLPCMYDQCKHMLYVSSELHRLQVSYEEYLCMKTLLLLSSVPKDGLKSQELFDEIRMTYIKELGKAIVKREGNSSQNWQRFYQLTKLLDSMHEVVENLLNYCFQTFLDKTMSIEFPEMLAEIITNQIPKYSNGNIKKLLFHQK
On the technique in general: Quantitative high-throughput screening tests each substance at several concentrations.

For assay [4] the target is unchanged. The assay can be described thus: qHTS assay for small molecule antagonists of glucocorticoid receptor signaling (AID 588533; active = well fitted inhibition curve with a large enough effect in the signal ratio, with a control signal flat, not every such curve was filed as active; the % refers to the signal ratio;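 also: cells stimulated with 2 nM dexamethasone as agonist; % is scaled to controls: 0 for no effect and ±100 for the full control effect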). The procedure, abridged:
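Antagonist-mode qHTS: compound titrations added to GRE-bla HeLa cells, then dexamethasone 2 nM final; 18 h, 37 C. CCF4 FRET fluorescence normalized to dexamethasone and DMSO; IC50 from Hill fit.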

Assay [5] is described as follows: qHTS assay for small molecule antagonists of peroxisome proliferator-activated receptor delta signaling (AID 588535; active = well fitted inhibition curve with a large enough effect in the signal ratio, with a control signal flat, not every such curve was filed as active; the % refers to the signal ratio;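 as to max response: cells co-treated with a PPAR-delta agonist as stimulator during compound exposure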). To be noted: HEK293T PPARd-UAS-bla, beta-lactamase FRET ratio, 18 h; 460 nm channel. In short, it runs like this: (§1)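 Cell-based beta-lactamase assay in antagonist mode: 4000 HEK293T PPAR-delta-UAS-bla cells per well, 5 hr preincubation then 18 hr compound incubation at 37 C. IC50 obtained by Hill equation fitting.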

For assay [6], the target named is Peroxisome proliferator-activated receptor delta (Homo sapiens) (UniProt Q03181). Described as above. In short, it runs like this:
as §1

Assay [7] deals with Peroxisome proliferator-activated receptor gamma (Homo sapiens) (UniProt P37231). As to the kind of experiment: qHTS assay for small molecule agonists of peroxisome proliferator-activated receptor gamma signaling (AID 588536; active = well fitted curve in the direction sought with a large enough effect in the signal ratio, with a control signal flat, not every such curve was filed as active; the % refers to the signal ratio;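 also: 0% = DMSO basal wells and 100% = rosiglitazone at 2 µM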). The procedure, abridged:
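GeneBLAzer PPAR-gamma-UAS-bla HEK293 cells in 1% charcoal/dextran-treated FBS medium were treated 16 h at 37 C with compounds. Beta-lactamase activity was read by CCF4 ratio (460/530 nm). Response was normalized to 2 uM rosiglitazone (100%) and DMSO, then Hill-fitted for EC50 and efficacy.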

A short description of assay [8]: qHTS assay for small molecule agonists of retinoid X receptor alpha signaling (AID 588544).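 As to activation: 0% = DMSO basal wells and 100% = reference agonist.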 The note with it: HEK293T RXRa-UAS-bla, beta-lactamase reporter, 18 h; 530 nm emission.
The target in assay [9] is Retinoic acid receptor RXR-alpha (Homo sapiens) (UniProt P19793). The assay is described as above.
Retinoic acid receptor RXR-alpha (Homo sapiens), sequence (P19793 whole entry, looked up): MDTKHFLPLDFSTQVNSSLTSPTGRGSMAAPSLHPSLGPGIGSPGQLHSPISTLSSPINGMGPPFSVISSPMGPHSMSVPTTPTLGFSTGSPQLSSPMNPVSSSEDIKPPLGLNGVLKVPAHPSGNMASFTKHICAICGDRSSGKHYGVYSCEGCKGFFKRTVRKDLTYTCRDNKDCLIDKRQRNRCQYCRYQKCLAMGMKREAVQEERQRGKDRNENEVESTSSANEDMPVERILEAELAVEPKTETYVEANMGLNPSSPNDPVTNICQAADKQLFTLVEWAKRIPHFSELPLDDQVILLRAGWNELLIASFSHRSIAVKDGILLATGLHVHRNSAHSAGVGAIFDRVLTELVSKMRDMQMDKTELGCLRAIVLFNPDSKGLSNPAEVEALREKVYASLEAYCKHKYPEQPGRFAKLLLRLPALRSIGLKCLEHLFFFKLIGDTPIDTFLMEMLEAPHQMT
The target in assay [10] is Thyroid hormone receptor beta (Homo sapiens) (UniProt P10828). As to the kind of experiment: qHTS assay for small molecule antagonists of thyroid hormone receptor beta signaling (AID 588547; active = well fitted inhibition curve with a large enough effect in the signal ratio, with a control signal flat, not every such curve was filed as active; the % refers to the signal ratio;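 also: cells stimulated with 0.4 nM T3 agonist during compound exposure; series mostly up to about 77 µM; % is scaled to controls: 0 for no effect and ±100 for the full control effect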). To be noted: TR-UAS-bla HEK293, beta-lactamase ratio, antagonist mode, 18 h. The procedure, abridged:
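Inhibition of T3-driven (0.4nM final) beta-lactamase reporter activity was measured over 0.59 nM to 92 uM compound after 18 h at 37 C. The cells were GripTite HEK293 TR-UAS-bla in charcoal/dextran-stripped serum, with CCF4 ratio read-out and IC50 from Hill fits.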

Assay [11] can be described thus: qHTS assay for small molecule activators of the p53 signaling pathway (AID 651743; active = well fitted activation curve with a large enough effect in the signal ratio, not every such curve was filed as active; the % refers to the signal ratio; also: series mostly up to about 92 µM; % of control where 0% means no effect). The note with it: HCT-116 p53RE-bla, beta-lactamase FRET ratio, 16 h; activation: stronger effect = higher value. The procedure, abridged: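 Screen for p53 pathway agonists uses stably transfected p53RE-bla HCT-116 cells, 4,000 per well, treated 16 h at 37 C with compounds in DMSO.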
Assay [12] is described as follows: qHTS assay for small molecule disruptors of the mitochondrial membrane potential - 1 hr assay (AID 651754). Also: % is scaled to controls: 0 for no effect and ±100 for the full control effect; nearly all actives have a fitted effect of over 35% in size. In short, it runs like this:
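HepG2 cells, attached overnight at 37C, were exposed to compound or DMSO vehicle for 1 hr at 37C, 5% CO2, then stained with Mito-MPS dye for 30 min. Red aggregate versus green monomer fluorescence reports membrane potential.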

Assay [13] concerns the target Tumor necrosis factor (Homo sapiens) (UniProt P01375). As to the kind of experiment: qHTS assay to identify small molecules that stimulate Tumor Necrosis Factor-alpha (TNF-alpha) secretion (AID 651757; active = well fitted curve in the direction sought with a large enough effect in the signal ratio; the % refers to the signal ratio; also: 0% is about no effect). In short, it runs like this:
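THP-1 cells were exposed to compounds for 17 hrs at 37 C, after which secreted TNF-alpha was measured by homogeneous HTRF (TR-FRET) using cryptate- and XL665-labeled anti-TNF-alpha antibodies, read after 3 hr at room temperature.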

In assay [14] the target is Nuclear receptor subfamily 1 group I member 2 (Rattus norvegicus) (UniProt Q9R1A7). As to the kind of experiment: qHTS assay for small molecule activators of the rat pregnane X receptor (rPXR) signaling pathway (AID 651751; call rule not given here; also: 0% is about no effect). To be noted: rPXR reporter cells, luciferase (One-Glo), 24 h.
Nuclear receptor subfamily 1 group I member 2 (Rattus norvegicus), sequence (Q9R1A7 whole entry, looked up): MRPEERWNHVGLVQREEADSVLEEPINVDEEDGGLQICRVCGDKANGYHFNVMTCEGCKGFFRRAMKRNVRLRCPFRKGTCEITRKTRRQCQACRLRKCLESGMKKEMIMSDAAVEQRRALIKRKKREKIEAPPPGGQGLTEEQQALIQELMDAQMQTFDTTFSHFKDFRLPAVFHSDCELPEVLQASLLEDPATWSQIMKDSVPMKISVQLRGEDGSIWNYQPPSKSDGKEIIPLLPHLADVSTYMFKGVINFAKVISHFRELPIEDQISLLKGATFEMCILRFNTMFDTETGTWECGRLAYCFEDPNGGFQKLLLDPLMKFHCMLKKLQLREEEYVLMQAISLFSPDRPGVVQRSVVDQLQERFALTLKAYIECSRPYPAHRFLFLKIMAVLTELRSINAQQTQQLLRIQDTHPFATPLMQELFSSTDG
The nature of assay [15]: qHTS assay for small molecule activators of the human pregnane X receptor (PXR) signaling pathway (AID 720659; call rule not given here; also: 0% is about no effect).
Assay [16] addresses Estrogen receptor (Homo sapiens) (UniProt P03372). The assay can be described thus: qHTS assay for small molecule antagonists of estrogen receptor alpha signaling (AID 588513; active = well fitted curve in the direction sought with a large enough effect in the signal ratio, with a control signal flat, not every such curve was filed as active; the % refers to the signal ratio; also: % is scaled to controls: 0 for no effect and ±100 for the full control effect). In short, it runs like this: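 Antagonist mode: inhibition of 0.5 nM 17-beta-estradiol-driven beta-lactamase reporter in HEK 293 ER-alpha-UAS-bla cells, 18 h at 37C, CCF4 readout after 2 h at RT. Normalised to estradiol and DMSO; titration fitted to Hill.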

The target is the same in assay [17]. As to the kind of experiment: qHTS assay for small molecule agonists of estrogen receptor alpha signaling (AID 588514).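 Also: 0% = vehicle only and 100% = reference agonist; nearly all actives have a fitted effect of over 70% in size.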 The procedure, abridged:
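ER-alpha-UAS-bla GripTite HEK 293 cells in medium with 2% charcoal/dextran-treated FBS were treated with compound titrations at 37 C for 18 hrs; beta-lactamase reporter read by CCF4 fluorescence after 2 hrs at RT.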

Assay [18] in a line: qHTS assay for small molecule antagonists of retinoid X receptor alpha signaling (AID 588546; active = well fitted inhibition curve with a large enough effect in the signal ratio, with a control signal flat, not every such curve was filed as active; the % refers to the signal ratio;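 also: cells stimulated with 9-cis-retinoic acid as agonist; % is scaled to controls: 0 for no effect and ±100 for the full control effect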). The note with it: HEK293T RXRa-UAS-bla, beta-lactamase ratio, antagonist mode; measured here: W530 green channel, cytotoxicity proxy. In short, it runs like this:
(§2)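 Beta-lactamase reporter inhibition, read as CCF4 fluorescence ratio (ex 405, em 460/530 nm) after 2 h at RT. HEK293T UAS-bla cells, 2500/well, were stimulated with 9-cis-RA at 500 or 100 nM final alongside test compound for 18 h at 37 C.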

For assay [19], the target named is Retinoic acid receptor RXR-alpha (Homo sapiens) (UniProt P19793). The assay is described as above. To be noted: HEK293T RXRa-UAS-bla, beta-lactamase ratio, antagonist mode. The procedure, abridged: as §2
Assay [20] has as its target Bile acid receptor (Homo sapiens) (UniProt Q96RI1). The assay can be described thus: qHTS assay for small molecule antagonists of farnesoid X receptor signaling (AID 588526). Also: % is scaled to controls: 0 for no effect and ±100 for the full control effect. The procedure, abridged: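 Beta-lactamase reporter antagonist mode: HEK293T FXR-UAS-bla cells, titrated compound, CDCA stimulation, 16 h 37 C, CCF4 dye 2 h RT. Data normalized to CDCA 50 uM and DMSO; Hill-fit IC50.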

Tumor necrosis factor (Homo sapiens), sequence (P01375 whole entry, looked up): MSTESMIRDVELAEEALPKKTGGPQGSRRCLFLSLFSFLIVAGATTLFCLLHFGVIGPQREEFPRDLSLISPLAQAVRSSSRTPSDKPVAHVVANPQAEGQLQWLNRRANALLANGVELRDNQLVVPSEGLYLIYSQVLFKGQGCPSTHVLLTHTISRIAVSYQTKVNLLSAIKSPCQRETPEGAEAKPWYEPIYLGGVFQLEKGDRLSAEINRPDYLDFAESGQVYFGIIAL
Peroxisome proliferator-activated receptor delta (Homo sapiens), sequence (Q03181 whole entry, looked up): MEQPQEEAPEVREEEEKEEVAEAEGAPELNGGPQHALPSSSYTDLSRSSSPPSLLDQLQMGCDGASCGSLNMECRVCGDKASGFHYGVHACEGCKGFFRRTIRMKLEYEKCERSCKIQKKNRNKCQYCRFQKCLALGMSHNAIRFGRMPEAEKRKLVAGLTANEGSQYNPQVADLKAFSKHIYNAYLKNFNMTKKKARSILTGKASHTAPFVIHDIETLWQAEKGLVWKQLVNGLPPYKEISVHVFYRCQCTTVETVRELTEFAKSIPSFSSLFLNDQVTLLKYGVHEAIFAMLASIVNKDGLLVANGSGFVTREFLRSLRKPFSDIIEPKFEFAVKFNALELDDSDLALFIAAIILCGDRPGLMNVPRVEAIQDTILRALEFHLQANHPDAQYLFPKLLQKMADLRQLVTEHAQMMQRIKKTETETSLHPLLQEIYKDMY
Thyroid hormone receptor beta (Homo sapiens), sequence (P10828 whole entry, looked up): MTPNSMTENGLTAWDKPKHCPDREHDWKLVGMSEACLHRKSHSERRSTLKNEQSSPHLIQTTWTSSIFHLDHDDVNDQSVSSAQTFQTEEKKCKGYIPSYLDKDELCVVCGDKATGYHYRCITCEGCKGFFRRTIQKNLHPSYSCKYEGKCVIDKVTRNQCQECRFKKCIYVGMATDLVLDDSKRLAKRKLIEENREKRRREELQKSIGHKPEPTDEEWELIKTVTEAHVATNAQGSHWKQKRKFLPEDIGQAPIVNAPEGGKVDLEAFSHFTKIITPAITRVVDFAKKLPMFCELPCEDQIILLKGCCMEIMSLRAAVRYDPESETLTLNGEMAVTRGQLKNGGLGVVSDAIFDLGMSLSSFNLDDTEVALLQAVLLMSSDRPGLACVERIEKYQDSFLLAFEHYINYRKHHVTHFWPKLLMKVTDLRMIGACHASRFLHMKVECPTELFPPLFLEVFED
Estrogen receptor (Homo sapiens), sequence (P03372 whole entry, looked up): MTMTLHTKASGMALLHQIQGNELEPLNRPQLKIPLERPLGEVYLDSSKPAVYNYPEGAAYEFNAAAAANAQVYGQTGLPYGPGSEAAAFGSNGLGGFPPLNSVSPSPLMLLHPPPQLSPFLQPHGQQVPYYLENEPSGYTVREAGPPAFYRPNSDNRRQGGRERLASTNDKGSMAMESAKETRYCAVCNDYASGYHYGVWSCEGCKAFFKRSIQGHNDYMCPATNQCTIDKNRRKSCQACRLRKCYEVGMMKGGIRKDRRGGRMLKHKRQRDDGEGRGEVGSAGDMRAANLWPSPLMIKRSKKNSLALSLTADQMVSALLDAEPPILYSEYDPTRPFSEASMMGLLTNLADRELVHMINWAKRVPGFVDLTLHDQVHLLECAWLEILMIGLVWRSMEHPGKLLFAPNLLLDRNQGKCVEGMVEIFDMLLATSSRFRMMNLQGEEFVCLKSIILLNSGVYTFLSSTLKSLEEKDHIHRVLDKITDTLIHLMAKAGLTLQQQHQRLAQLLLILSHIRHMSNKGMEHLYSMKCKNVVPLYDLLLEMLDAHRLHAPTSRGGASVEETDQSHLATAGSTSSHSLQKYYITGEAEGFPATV
Peroxisome proliferator-activated receptor gamma (Homo sapiens), sequence (P37231 whole entry, looked up): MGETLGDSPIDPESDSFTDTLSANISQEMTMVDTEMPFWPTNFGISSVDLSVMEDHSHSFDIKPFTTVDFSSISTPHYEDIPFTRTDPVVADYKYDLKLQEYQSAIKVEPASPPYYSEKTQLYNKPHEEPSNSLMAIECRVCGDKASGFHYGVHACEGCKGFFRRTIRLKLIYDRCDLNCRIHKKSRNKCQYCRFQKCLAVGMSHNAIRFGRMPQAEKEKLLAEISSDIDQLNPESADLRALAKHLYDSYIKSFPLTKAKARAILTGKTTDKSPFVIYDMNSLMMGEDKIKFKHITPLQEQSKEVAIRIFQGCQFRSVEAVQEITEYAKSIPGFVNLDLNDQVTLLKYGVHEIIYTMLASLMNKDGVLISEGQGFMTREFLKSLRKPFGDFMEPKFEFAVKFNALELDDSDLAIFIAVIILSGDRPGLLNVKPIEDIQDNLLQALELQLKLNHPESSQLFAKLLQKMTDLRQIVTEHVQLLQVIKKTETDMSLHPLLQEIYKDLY
Bile acid receptor (Homo sapiens), sequence (Q96RI1 whole entry, looked up): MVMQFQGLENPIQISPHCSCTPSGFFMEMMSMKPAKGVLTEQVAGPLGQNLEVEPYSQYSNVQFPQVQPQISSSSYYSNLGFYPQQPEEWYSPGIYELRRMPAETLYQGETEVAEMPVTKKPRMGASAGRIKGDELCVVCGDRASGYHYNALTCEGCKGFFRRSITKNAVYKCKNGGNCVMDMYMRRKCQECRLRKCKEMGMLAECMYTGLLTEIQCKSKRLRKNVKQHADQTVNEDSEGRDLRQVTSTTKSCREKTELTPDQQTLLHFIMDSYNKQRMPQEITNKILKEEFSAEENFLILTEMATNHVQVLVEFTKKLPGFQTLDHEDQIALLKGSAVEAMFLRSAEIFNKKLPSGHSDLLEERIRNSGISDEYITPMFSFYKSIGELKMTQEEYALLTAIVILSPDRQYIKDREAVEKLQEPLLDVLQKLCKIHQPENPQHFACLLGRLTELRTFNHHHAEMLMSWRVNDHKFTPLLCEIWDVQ

As to `O=Cc1ccc(Cl)c(Cl)c1`, the Potency result in assay [1], in assay [2], in assay [4] and in assay [12] was “inactive” throughout. Besides, the results for the activation in assay [3] and in assay [11] were -2.24% (inactive) and -1.08% (inactive), respectively. In addition, the max response in assay [5] was 20.6%; in [8], 2.17%; in assay [14], -0.904% (inactive). Moreover, the molecule was called inactive in assay [6], in [7], in assay [9], in assay [13] and in [15]. Besides, in assay [10], the activity change % (negative = inhibition) was 11% (inactive).
Take `ClC1=C(Cl)C(Cl)(Cl)C(Cl)=C1Cl`: the Potency result in assay [1], in [2], in [16] and in [12] was “inactive” each time. The molecule was called inactive in assay [17], in [7], in assay [9], in [13] and in [15]. Moreover, in [3], the activation is 4.1% (inactive) and -7.79% (inactive). In addition, the max response in [8] was -6.21% and -5.28%; in [18], 5.17% and -3.52%; in assay [19] it was -8.53% (inactive) and -12% (inactive); in assay [14], 3.04% (inactive) and -2.94% (inactive). Besides, the activity change % (negative = inhibition) in assay [10] is -17.2% (inactive) and -1.82% (inactive).
Take `c1ccc2c(c1)-c1cccc3c1c-2cc1ccccc13`: the Potency result in assay [1], in assay [2] and in assay [12] was “inactive” each time.
Consider `CNc1ccc(O)cc1`, for which the Potency in assay [2] was 5.01 µM (active). Moreover, the activation in assay [11] was -13.4% (inactive). In addition, the max response in assay [14] is -0.134% (inactive). Moreover, in [15], the molecule was called inactive.
In the case of `O=[N+]([O-])c1cc([N+](=O)[O-])c2ccc(S(=O)(=O)O)cc2c1O`, the Potency entry in assay [1], in [2] and in assay [12] was “inactive” each time.
On to `CN1[C@H]2CC(OC(=O)[C@H](CO)c3ccccc3)C[C@H]1[C@H]1O[C@H]12` (stereo partly specified), for which the Potency result in assay [1], in assay [16] and in [12] was “inactive” each time. Also, the result in assay [17], in assay [6], in [7], in assay [9], in assay [13] and in [15] was inactive. The max response in assay [5] is -6.66% and 15.5%; in assay [8], 3.87% and -2.7%; in assay [18], -12.3% and -10.2%; in [19], -1.24% (inactive) and 3.3% (inactive); in assay [14], -5.42% (inactive) and 5.83% (inactive). Further, the activity change % (negative = inhibition) in assay [10] is -22.7% (inactive) and -1.59% (inactive). In addition, the activation in assay [11] is -1.86% (inactive) and -3.02% (inactive).
In the case of `Cc1cccc(O)c1C`, the Potency entry in assay [1], in assay [2], in [16], in assay [20], in assay [4] and in assay [12] was “inactive” in each case. Further, the call in assay [17], in assay [6], in assay [7], in assay [9], in [13] and in assay [15] was inactive. In addition, the activation in assay [3] is 5.02% (inactive); in assay [11], -2.61% (inactive). The max response in assay [5] was -7.79%; in assay [8], -18.7%; in assay [18] it was 10.3%; in assay [19] it was 20.3% (inactive); in [14], -0.434% (inactive). Moreover, the activity change % (negative = inhibition) in assay [10] was 4.76% (inactive).
